A selection: hits, their analogues and other compounds. The true share with any hit is near 31%.
CYP2C19 activ = increases human CYP2C19 enzyme activity | P33261 | recombinant CYP2C19, luciferin-H EGE luminescence; active compounds read high; 0 = fully inhibited enzyme, 1 = untreated enzyme | activation factor at 5 µM | 96,000 tested, under 10 active;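 active = activation factor of at least 2 at 5 µM in the primary screen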;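 also: 0 = wells with 2.5 mM tranylcypromine and 1 = vehicle-only wells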
Target sequence (P33261 whole entry, looked up): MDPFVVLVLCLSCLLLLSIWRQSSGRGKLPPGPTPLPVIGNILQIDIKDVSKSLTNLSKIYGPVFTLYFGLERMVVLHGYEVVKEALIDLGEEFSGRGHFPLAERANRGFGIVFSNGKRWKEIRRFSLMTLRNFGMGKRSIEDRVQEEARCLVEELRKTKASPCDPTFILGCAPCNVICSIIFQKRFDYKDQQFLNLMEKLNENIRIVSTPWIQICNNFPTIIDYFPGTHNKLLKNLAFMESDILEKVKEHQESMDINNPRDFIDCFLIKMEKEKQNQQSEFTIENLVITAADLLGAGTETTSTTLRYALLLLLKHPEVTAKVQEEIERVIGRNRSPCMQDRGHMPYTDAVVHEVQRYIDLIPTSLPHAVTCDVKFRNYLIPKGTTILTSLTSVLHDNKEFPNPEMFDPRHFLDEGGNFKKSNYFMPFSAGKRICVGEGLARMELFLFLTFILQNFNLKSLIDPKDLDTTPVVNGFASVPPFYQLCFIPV
PLAP activator = human PLAP activation. activation fold at 20 µM. 96,000 compounds, 1.2% hits. purified PLAP enzyme, luminescent substrate read-out; active compounds read high. P05187; in the data active = activation fold above about 2
CYP2C19 inhib = blocks human cytochrome P450 2C19; AID 778; 96,000 compounds, 21% hits; P33261; inhibition, % at 5 µM; CYP2C19 Supersomes, luciferin-H EGE luminescence, 30 min;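 active = CYP2C19 inhibition above a set limit at 5 µM in the primary screen, cut at about 50% in these data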;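 also: plate controls were negative control wells for no effect and 2.5 mM tranylcypromine positive control for full effect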
CYP2C9 activ = increases human cytochrome P450 2C9 activity; activation factor at 5 µM; AID 1024; 96,000 compounds, 1.4% hits; P11712; recombinant CYP2C9, luciferin-H conversion, luminescence; active compounds read high; factor 1 = untreated enzyme, 0 = blocked;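 active = activation factor of 2 or more for CYP2C9 at a 5 µM dose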;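 also: 0 = sulfaphenazole-blocked wells and 1 = vehicle-only wells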
CYP2C9 inhib = inhibitors of human CYP2C9 | P11712 | CYP2C9 Supersomes, luciferin-H conversion, luminescence | inhibition, % at 5 µM | 96,000 compounds, 20% hits | AID 777;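 active = blocking of liver enzyme CYP2C9 beyond about 50% at 5 µM, limit read from the data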
* marks the source's active call; other numbers are inactive results.

`Cc1cc2ncn(S(=O)(=O)N3CCCCC3)c2cc1C` gave CYP2C19 activ 0.8, PLAP activator 1.2, CYP2C19 inhib 25, CYP2C9 activ 0.9 and CYP2C9 inhib 7.
`COc1ccc(-c2nc(-c3ccccc3OC)no2)cc1OC` gave CYP2C19 activ 0.4, PLAP activator 1.5, CYP2C19 inhib 61*, CYP2C9 activ 1.5 and CYP2C9 inhib -52.
`NC(=O)CN1CCOCCN(CC(N)=O)CCOCC1` gave CYP2C19 activ 1.1, PLAP activator 1.2, CYP2C19 inhib -6, CYP2C9 activ 1 and CYP2C9 inhib -1.
For O=c1cc(CSc2nnnn2-c2ccccc2)[nH]c2[nH]n(-c3ccccc3)c(=O)c12 the results were CYP2C19 activ 0.9, PLAP activator 1.2, CYP2C19 inhib 5, CYP2C9 activ 0.4 and CYP2C9 inhib 56*.
CCCCc1nc2sc3c(SCC(=O)NCc4ccco4)ncnc3c2c2c1CCC2 was read as CYP2C19 activ 0.4, PLAP activator 1.4, CYP2C19 inhib 58*, CYP2C9 activ 0.2 and CYP2C9 inhib 82*.
For Cc1ccc(Nc2nc(Oc3ccc(OCc4ccccc4)nn3)nc(N3CCOCC3)n2)cc1 the results were CYP2C19 activ 0.2, PLAP activator 1, CYP2C19 inhib 82*, CYP2C9 activ 0.2 and CYP2C9 inhib 77*.
Screening CCn1cnc2cc(NCc3ccc(OC)cc3)ccc21 returned CYP2C19 activ 0.3, PLAP activator 1, CYP2C19 inhib 73*, CYP2C9 activ 0.9 and CYP2C9 inhib 7.
For CS(=O)(=O)N(Cc1ccccc1)c1ccc(C(=O)N2CCc3ccccc3C2)cc1 the results were CYP2C19 activ 0.5, PLAP activator 1, CYP2C19 inhib 46, CYP2C9 activ 0.4 and CYP2C9 inhib 63*.
COc1cc(C(c2nnnn2C2CCCC2)N2CCc3ccccc3C2)ccc1O (centres undefined) was read as CYP2C19 activ 0.6, PLAP activator 1.5, CYP2C19 inhib 43, CYP2C9 activ 0.4 and CYP2C9 inhib 57*.
`COC(=O)Cc1ccc(NC(=S)NCCCO)cc1` gave CYP2C19 activ 0.9, PLAP activator 1.2, CYP2C19 inhib 9, CYP2C9 activ 0.9 and CYP2C9 inhib 13.
`O=C(c1ccc(CS(=O)(=O)c2c(Cl)cccc2Cl)o1)N1CCN(c2ccccn2)CC1` gave CYP2C19 activ 0.1, PLAP activator 1.5, CYP2C19 inhib 93*, CYP2C9 activ 1 and CYP2C9 inhib 0.
Screening Cc1ccc(CN(c2ccc(C(=O)N3CCOCC3)cc2)S(C)(=O)=O)cc1 returned CYP2C19 activ 0.9, PLAP activator 1.7, CYP2C19 inhib 13, CYP2C9 activ 0.9 and CYP2C9 inhib 15.
Screening Cc1cccc(OCc2nc(C#N)c(N3CC(C)CC(C)C3)o2)c1 (centres undefined) returned CYP2C19 activ 0.2, PLAP activator 1.4, CYP2C19 inhib 82*, CYP2C9 activ 0.2 and CYP2C9 inhib 78*.
`COc1ccc(C(=O)Nc2cccnc2)cc1S(=O)(=O)N1CCOCC1` gave CYP2C19 activ 1, PLAP activator 0.9, CYP2C19 inhib 2, CYP2C9 activ 1.1 and CYP2C9 inhib -14.
For CCOc1ccc(OCc2cccc(C(=O)N3CCCC3)c2)cc1 the results were CYP2C19 activ 0.6, PLAP activator 1.2, CYP2C19 inhib 40, CYP2C9 activ 0.3 and CYP2C9 inhib 66*.
Screening CSc1nc(N)nc(-c2cccs2)c1C#N returned CYP2C19 activ 0.2, PLAP activator 0.7, CYP2C19 inhib 78*, CYP2C9 activ 0.4 and CYP2C9 inhib 58*.
`CC(=O)C1=C(C)NC(=O)NC1c1cc(Br)ccc1OCC(N)=O` (centres undefined) gave CYP2C19 activ 0.9, PLAP activator 1.2, CYP2C19 inhib 12, CYP2C9 activ 1 and CYP2C9 inhib 5.
Screening O=C(c1cnc(-c2ccccc2)s1)c1ccc(Cl)cc1Cl returned CYP2C19 activ 0.4, PLAP activator 0.6, CYP2C19 inhib 57*, CYP2C9 activ 0.7 and CYP2C9 inhib 32.
Screening CCCCC(=O)NCCNC(=O)c1cc(OCC(F)(F)F)ccc1OCC(F)(F)F returned CYP2C19 activ 0.9, PLAP activator 1, CYP2C19 inhib 12, CYP2C9 activ 0.7 and CYP2C9 inhib 25.
`CCOc1c2ccc(C(=O)NCC34CC5CC(CC(C5)C3)C4)cc2nn1CC` gave CYP2C19 activ 0.9, PLAP activator 1.3, CYP2C19 inhib 7, CYP2C9 activ 0.7 and CYP2C9 inhib 25.
CC(/C=C/c1ccc2c(c1)OCO2)=N\NC(=O)COc1ccccc1C was read as CYP2C19 activ 1, PLAP activator 0.8, CYP2C19 inhib 2, CYP2C9 activ 0.9 and CYP2C9 inhib 11.
`N#CC(c1nc2ccccc2nc1N1CCCC1)S(=O)(=O)c1cccs1` (centres undefined) gave CYP2C19 activ 0.7, PLAP activator 1.4, CYP2C19 inhib 26, CYP2C9 activ 0.3 and CYP2C9 inhib 75*.
Screening COc1ccc(/C=N/NC(=O)c2nn(-c3ccc(C)c(C)c3)c(=O)c3ccccc23)cc1 returned CYP2C19 activ 0.9, PLAP activator 1.4, CYP2C19 inhib 15, CYP2C9 activ 0.4 and CYP2C9 inhib 64*.
Screening CCN(CC(=O)Nc1ccc2c(c1)OCO2)Cc1nc2ccccc2c(=O)[nH]1 returned CYP2C19 activ 0.2, CYP2C19 inhib 77*, CYP2C9 activ 0.2 and CYP2C9 inhib 81*.
For Cc1nn(-c2ccccc2)c(Cl)c1C(=O)NCC(C)C the results were CYP2C19 activ 0.3, PLAP activator 1.1, CYP2C19 inhib 69*, CYP2C9 activ 0.4 and CYP2C9 inhib 63*.
COc1cc(OC)cc(C(=O)NCc2cccnc2)c1 was read as CYP2C19 activ 0.4, PLAP activator 0.9, CYP2C19 inhib 62*, CYP2C9 activ 1 and CYP2C9 inhib 2.
`CCCCC(=O)Nc1cc(OC)c(NC(=O)C2CCCCC2)cc1OC` gave CYP2C19 activ 0.3, PLAP activator 0.9, CYP2C19 inhib 71*, CYP2C9 activ 0 and CYP2C9 inhib 99*.
For CCOc1ccc(-n2c(N)c(C(=O)NCc3cccnc3)sc2=S)cc1 the results were CYP2C19 activ 0.9, PLAP activator 1.1, CYP2C19 inhib 10, CYP2C9 activ 0.8 and CYP2C9 inhib 21.
`CC(=O)Oc1cc2c(cc1Cl)C1(CC(c3ccccc3Cl)O2)CC(C)(C)NC(=S)N1` (centres undefined) gave CYP2C19 activ 0.8, PLAP activator 1.6, CYP2C19 inhib 17, CYP2C9 activ 0.7 and CYP2C9 inhib 32.
Screening CC(C)c1ccc(NC(=O)COc2ccc(S(=O)(=O)N3CCOCC3)cc2)cc1 returned CYP2C19 activ 1.2, PLAP activator 0.9, CYP2C19 inhib -18, CYP2C9 activ 0.6 and CYP2C9 inhib 38.
CCOc1ccccc1NC(=O)CN(c1cc(C)cc(C)c1)S(=O)(=O)c1c(C)noc1C was read as CYP2C19 activ 1.1, PLAP activator 1, CYP2C19 inhib -10, CYP2C9 activ 1.1 and CYP2C9 inhib -12.

Source: PubChem
